These results are taken from PubChem BioAssay AID1347076 (National Center for Advancing Translational Sciences (NCATS), 2019).

Hit rate of the full screen: of about 400,000 compounds, about 13,000 (3.2%) were called active. Another 18% or so got no clear call; they are omitted. The call rests on the fitted dose curve; in most records, active means well fitted cell-killing curve with a large enough effect; inconclusive means small, poorly fitted or top-dose-only effect, or effect the other way; inactive means flat fitted curve, though single readings scatter. The list comes from a sample in which actives are over-represented; it also holds similar structures and randomly drawn compounds. Entries that show only a call come without a potency.
Potency means the concentration at half of the fitted maximal effect.

This assay in a line: qHTS assay for MDR1-selective chemotherapeutics: Primary screen using the drug-selected MDR subline cells KB-V1. Further: nearly all actives have a fitted effect of over 60% in size. The following applies: KB-V1 MDR cells viability, CellTiter-Glo, 72 h; series mostly up to 46.1 µM. In a few lines: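 Potencies derive from concentration-effect curves fitted to normalized luminescence (CellTiter-Glo) of KB-V1 cells treated for 72 h at 37 degrees C in phenol-red-free DMEM containing 10% FBS.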
Turning to `CCC(=O)NCc1cc(-c2nn(C)c(=O)c3ccccc23)ccc1OC`, the Potency result was “inactive”. Consider `O=C(C[C@H]1CC[C@H]2[C@@H](COC[C@H](O)CN2C(=O)c2ccccn2)O1)N1CCN(c2ccccc2)CC1`, for which the Potency entry is “inactive”. On to `C=CCn1c(SCC(=O)NCc2ccccc2)nnc1-c1cc(Br)ccc1O`, for which the Potency is 11.6 µM (active). Take `Cc1ccc(CNC(=O)CN2CCN(Cc3ccc(Cl)cc3)C2=O)cc1`: the Potency result was “inactive”. Turning to `CCC(C)N(c1ccc(/C=C/c2ccnc3ccccc23)cc1)C(C)CC` (stereo not drawn), the Potency entry is “inactive”. For `COc1cccc(C(O)c2nc(-c3ccc(C)c(C)c3)cs2)c1` (stereo not drawn), the Potency result is “inactive”. Consider `O=C1CC2(CCN(C(=O)COc3ccc(F)cc3)CC2)Oc2ccccc21`, for which the Potency entry is “inactive”.

For `COc1cc(C#Cc2ccc3cc(CCCO)oc(=O)c3c2)cc(OC)c1`, the Potency was 3.66 µM (active). The value for `Cc1noc(C)c1C(=O)N1CCC1(C)C(=O)NS(=O)(=O)c1ccc(C#N)cc1` (stereo not drawn) was “inactive”; that for `COC(=O)c1ccc2nc(-c3ccc(C)cc3)c(Cc3ccc(OC)cc3C)n2c1` was “inactive”; that for `Cc1cc([N+](=O)[O-])ccc1NC(=O)C1CCCO1` (stereo not drawn) was “inactive”. As to `Cc1sc2nc(-c3ccccc3F)oc(=O)c2c1C`, the Potency entry was “inactive”. Regarding `CN(c1ccccc1)S(=O)(=O)c1ccc(NC(=O)COc2ccccc2)cc1`, the Potency entry is “inactive”. Take `COc1cc(/C=N/NC(=O)c2ccc(N3CCCC3=O)cc2)ccc1O`: the Potency result is “inactive”. The value for `Cc1ccc(Cc2c(-c3ccc(Cl)cc3)nc3c4ccccc4ccn23)cc1` was “inactive”; that for `O=C(Nc1ccc(OC(F)(F)F)cc1)c1ccc2c(c1)no[n+]2[O-]` was 20.6 µM (active); that for `COc1cc(OC)cc(C2=Cc3ccccc3C(CC(=O)c3ccco3)N2c2ccc(-c3cnc(OC)nc3)cc2)c1` (stereo not drawn) was “inactive”. On to `CCC(Oc1ccccc1)C(=O)OCC(=O)Nc1c(C)nn(-c2ccccc2)c1C` (stereo not drawn), for which the Potency result was “inactive”. With `Cc1cc(C(=O)NNC(=S)NC(C)c2ccccc2)cs1` (stereo not drawn) the figure was 14.6 µM (active). For `Cc1nnc(NC(=O)Nc2ccc(Cl)c(Cl)c2)s1`, the Potency was 18.4 µM (active). On to `CCOC(=O)C1(C)CCCN(C(=O)c2cccc(Cl)c2)C1` (stereo not drawn), for which the Potency entry was “inactive”. Take `COC(=O)c1ccc(NCc2cc(O)ccc2O)cc1`: the Potency entry is “inactive”.

Turning to `O=C(NC1CCN(C(=S)Nc2ccc(Cl)cc2)CC1)C1CCCCC1`, the Potency result was “inactive”. Take `O=C(Nc1ncc2c(n1)-c1ccccc1OC2)c1ccc(Cl)cc1`: the Potency result was “inactive”. Turning to `CS(=O)c1ccc(/C=C2\C=Cc3ccccc32)cc1` (stereo not drawn), the Potency result was “inactive”. Turning to `C/C(=N\NC(=O)CNc1cccc2ccccc12)c1ccc(Br)s1`, the Potency entry is “inactive”. Take `Cc1nnc(OCC(=O)NCCC2=CCCCC2)c2ccccc12`: the Potency result is “inactive”. As for `O=C(Nc1ccc2c(c1)CCC2)c1cccc(S(=O)(=O)Nc2ccccc2Cl)c1`, the Potency is 20.6 µM (active). With `CCCN(CC(=O)Nc1ccccc1OC)C(=O)CCC(=O)c1ccc(F)cc1`, the Potency was 10.3 µM (active). The value for `Cc1ccc(C(=O)Nc2ccc(C(=O)O)cc2)cc1S(=O)(=O)Nc1ccccc1` was “inactive”; that for `CC(=O)c1cccc(NC(=O)[C@@H](NC(N)=O)C(C)C)c1` was “inactive”.

`CCN1CCN(C(=O)c2ccc(CN(c3ccc(C)c(C)c3)S(C)(=O)=O)cc2)CC1`: the Potency entry was “inactive”. As to `Brc1cccc[n+]1Cc1cccc(C[n+]2ccccc2Br)c1`, the Potency entry is “inactive”. Take `COc1ccc(-c2noc(CSc3nc4ccc(C)cc4[nH]3)n2)cc1`: the Potency result was “inactive”. `COc1cccc(CNC(=O)Cc2csc3nc(-c4ccccc4)cn23)c1`: the Potency result was “inactive”. Consider `O=S(=O)(c1ccccc1)N1CCc2ccccc21`, for which the Potency result was “inactive”.

On to `CCn1cc(CN2CCC(C(=O)Nc3cccc(-c4cccc(Cl)c4)c3)CC2)cn1`, for which the Potency entry is “inactive”. In the case of `COc1ccc(OCCCn2c(C)nc3cc(C)c(C)cc32)cc1`, the Potency entry was “inactive”.

Consider `CCN(CC(=O)Nc1ccc(NC(C)=O)cc1)C(=O)C1CC(=O)N(c2ccc3c(c2)OCCO3)C1` (stereo not drawn), for which the Potency result was “inactive”. Regarding `S=C(Nc1ccc(Br)cc1Cl)NC1CCN(Cc2ccccc2)CC1`, the Potency was 11.6 µM (active).

Take `COCCN(CCOC)S(=O)(=O)c1ccc(C(=O)Nc2nc3c(s2)CCc2ccccc2-3)cc1`: the Potency was 8.2 µM (active). For `COc1ccc(C(=O)OC(C)C(=O)NC2CCCC2)cc1S(=O)(=O)N1CCOCC1` (stereo not drawn), the Potency result is “inactive”. As to `COc1cccc(CNS(=O)(=O)c2ccc3c(c2)CC(C)N3C(=O)C2CCC2)c1` (stereo not drawn), the Potency result was “inactive”.

On to `CC(=O)N1CCN(Cc2cc(=O)oc3cc(C)ccc23)CC1`, for which the Potency result was “inactive”. With `COCC(C)n1c(SCc2ccc(C(=O)OC)o2)nc2ccccc2c1=O` (stereo not drawn), the Potency result was “inactive”. The value for `COC(=O)Cc1ccc(OC2(C)CCN(Cc3ccc4c(c3)OCCO4)C2)cc1` (stereo not drawn) was “inactive”. Take `CCc1nc2cccnc2n1-c1ccc(CC(=O)Nc2c(C)cccc2C)cc1`: the Potency result is “inactive”.

Regarding `O=C(C1CCN(S(=O)(=O)c2ccc(Br)s2)CC1)N1CCN(C2CCCCC2)CC1`, the Potency entry is “inactive”.

For `C=CCOc1cccc(C2NC(=O)c3ccccc3O2)c1` (stereo not drawn), the Potency entry is “inactive”. The value for `COc1ccc(NC(=O)CSc2nc3ncccc3[nH]2)c(OC)c1` was “inactive”; that for `COC(=O)N/N=C/c1cn(CCCOc2ccc(C)cc2)c2ccccc12` was 18.4 µM (active); that for `COc1ccc(OC)c(NC(=O)C2(C)CCN2C(=O)Cc2ccccc2)c1` (stereo not drawn) was “inactive”.

For `CCc1ccc(N(CC)C(=O)CCn2cnc3onc(-c4ccc(F)cc4)c3c2=O)cc1`, the Potency result was “inactive”. `CC1(C)Cc2cccc(OCC(=O)N3CCN(c4ccc([N+](=O)[O-])cc4)CC3)c2O1`: the Potency was 2.59 µM (active).

On to `O=S(=O)(NCc1ccc(Cl)cc1Cl)c1cccs1`, for which the Potency result was “inactive”.

In the case of `COCOCCn1cc(CN2CCS(=O)(=O)N(Cc3ccc(-c4ccccc4)cc3)C(CC(C)C)C2=O)nn1` (stereo not drawn), the Potency entry was “inactive”. For the molecule `CC(NC(=S)NNS(=O)(=O)c1ccc(C(C)(C)C)cc1)c1ccccc1` (stereo not drawn), the Potency entry was “inactive”. With `Cn1c(=O)c2c(nc(NCCc3ccccc3)n2Cc2ccccc2)n(C)c1=O` the figure was 6.51 µM (active). The value for `COc1ccc(CN2CCC(C)(Oc3cccc(F)c3)C2)c2ccccc12` (stereo not drawn) was “inactive”.

`CC(=O)C[C@@H]1OC[C@H](C)N1S(=O)(=O)c1ccc(C)cc1`: the Potency entry was “inactive”. With `CCN(c1ncnc2c1cnn2-c1ccc(C)cc1)C1CCCCC1`, the Potency result is “inactive”. In the case of `COc1ccc(CCNC(=O)Nc2ccc3c(c2)c(=O)n(C)n3C)cc1OC`, the Potency result was “inactive”. With `OC[C@@H]1CN(Cc2ccc(Cl)cc2)C[C@H](n2cnc3c(NCc4ccncc4)ncnc32)O1` the entry was “inactive”; with `CCOC(=O)N1CCC(N(CCOC)C(=O)Nc2ccc(C)c(C)c2)CC1`, 4.11 µM (active); with `O=C(COC(=O)c1cncc(Br)c1)Nc1ccc(S(=O)(=O)N2CCOCC2)cc1`, “inactive”.

For `COc1ccc(Cn2c(=O)oc3ccccc32)cc1`, the Potency entry was “inactive”. For the molecule `CCOC(=O)C1=C(C)Nc2nc3ccccc3n2C1c1cccs1` (stereo not drawn), the Potency is 3.26 µM (active). For the molecule `CCOC(=O)[C@]12CCCC=C1N(CCC1=CCCCC1)C(=O)[C@H](CC(=O)N1CCOCC1)C2`, the Potency entry was “inactive”. The value for `C[N+](C)(C)CCNC(=O)c1c[nH]c2ccccc12` was “inactive”. The value for `COc1cc(C(=O)NCc2nnc(SCC(=O)c3ccc(Cl)cc3)o2)cc(OC)c1OC` was “inactive”; that for `O=C(CN1CCc2ccccc2C1)Nc1cccc(S(=O)(=O)N2CCOCC2)c1` was 18.4 µM (active); that for `COc1cccc(NC(=O)CSc2cc(=O)n(C)c3ccc(Cl)cc23)c1` was “inactive”. With `CC1C(=O)N(Cc2cn(CC3CCCCC3)nn2)CCS(=O)(=O)N1Cc1ccc(-c2cccc(N(C)C)c2)cc1` (stereo not drawn) the entry was “inactive”; with `CC(NC(=O)c1ccccc1F)c1cccc2ccccc12` (stereo not drawn), “inactive”. On to `Cc1ccccc1OS(=O)(=O)c1cccc([N+](=O)[O-])c1`, for which the Potency entry is “inactive”. With `N#Cc1ccc(C2N=C(c3ccccc3)NO2)cc1` (stereo not drawn) the figure was 18.4 µM (active); with `COc1cc(C(=O)N(Cc2ccc(N(C)C)cc2)C2CCS(=O)(=O)C2)cc(OC)c1OC` (stereo not drawn), “inactive”; with `CC(C)Nc1ncnc2c1nnn2Cc1ccccc1`, “inactive”.

In the case of `COc1cccc(C(=O)NC(=O)Nc2ccc(-c3cc(C(F)(F)F)nn3-c3ccccc3)cc2)c1`, the Potency result was “inactive”.

Consider `CC1(C(=O)NS(=O)(=O)c2ccc3ccccc3c2)CCN1C(=O)C1(c2ccc(Cl)cc2)CCC1` (stereo not drawn), for which the Potency entry is “inactive”. As for `Cc1cccc(CC(=O)Nc2c3c(nn2-c2cccc(Cl)c2)CS(=O)C3)c1` (stereo not drawn), the Potency is 20.6 µM (active). The value for `CC(C)n1ncc2c(C(=O)N3CCN(Cc4cccs4)CC3)cc(C3CC3)nc21` was “inactive”; that for `Fc1ccc(N2CCN(Cc3cnc(Oc4ccc(Br)cc4)s3)CC2)cc1` was “inactive”; that for `NC(=O)C1(N2CCCC2)CCN(Cc2ccccc2)CC1` was “inactive”. Regarding `COc1cccc2c1C(=O)c1c(O)c3c(c(O)c1C2=O)CC(O)(C(C)=NNC(=O)c1ccc(Cl)c(Cl)c1)CC3OC1CC(N)C(O)C(C)O1` (stereo not drawn), the Potency was 23.1 µM (active).

As for `COc1ccc(CNC(=O)CCn2cccc2)cc1`, the Potency entry was “inactive”. With `CC(=O)c1nn(-c2ccc(C)cc2)cc1C(=O)c1cccc(Br)c1` the entry was “inactive”; with `Cn1c(=O)nc2n(-c3ccc(Br)cc3)c3cccc(Cl)c3cc-2c1=O`, “inactive”; with `COc1ccc(C(=O)NC(=S)NNC(=O)CCc2ccccc2)cc1`, 6.51 µM (active).

As for `O=C(Nc1nnc([C@H]2C[C@H](O)[C@@H](CO)O2)s1)c1cccc(Cl)c1`, the Potency entry was “inactive”. Turning to `COC(=O)c1sccc1S(=O)(=O)N(CC(=O)Nc1ccc(C)c(F)c1)c1ccc(C)c(C)c1`, the Potency result is “inactive”.

On to `COc1cccc(CNC(=O)CN2C(=O)CCc3cc(S(=O)(=O)N4CCOCC4)ccc32)c1`, for which the Potency result was “inactive”.

Turning to `Cc1cccc(C(=O)Nc2ccccc2N2CCN(c3ccc(F)cc3)CC2)c1`, the Potency entry is “inactive”. With `O=[N+]([O-])c1ccc(N2CCSCC2)cc1O`, the Potency result is “inactive”. Take `Cc1ccc(Cn2c(=O)n(CCCC(=O)NCc3ccccc3Cl)c(=O)c3ccccc32)cc1`: the Potency entry was “inactive”. `CCOc1cc(N2CCOCC2)c(OCC)cc1NC(=O)c1ccc(C)s1`: the Potency entry was “inactive”.

On to `NC(=O)Nc1ccc(/C=C/c2ccnc3ccccc23)cc1`, for which the Potency entry is “inactive”. On to `C=C1C(=O)OC2C1CCC(C)=CCCC1(C)OC21` (stereo not drawn), for which the Potency entry is “inactive”.
